Here are results for 56 compounds from article PMC4336329 (PLoS ONE, 2015).

Each structure is given as a SMILES string. About 14,000 (4.5%) of roughly 310,000 compounds showed an effect of 50% or more. The effect is printed as a negative number. This excerpt belongs to a sample that is enriched for strong results.
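Further: peak tail current of the secondary pulse compared with the same well before compound.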

human ether-à-go-go-related gene (hERG) potassium channel, sequence (Q12809 whole entry, looked up): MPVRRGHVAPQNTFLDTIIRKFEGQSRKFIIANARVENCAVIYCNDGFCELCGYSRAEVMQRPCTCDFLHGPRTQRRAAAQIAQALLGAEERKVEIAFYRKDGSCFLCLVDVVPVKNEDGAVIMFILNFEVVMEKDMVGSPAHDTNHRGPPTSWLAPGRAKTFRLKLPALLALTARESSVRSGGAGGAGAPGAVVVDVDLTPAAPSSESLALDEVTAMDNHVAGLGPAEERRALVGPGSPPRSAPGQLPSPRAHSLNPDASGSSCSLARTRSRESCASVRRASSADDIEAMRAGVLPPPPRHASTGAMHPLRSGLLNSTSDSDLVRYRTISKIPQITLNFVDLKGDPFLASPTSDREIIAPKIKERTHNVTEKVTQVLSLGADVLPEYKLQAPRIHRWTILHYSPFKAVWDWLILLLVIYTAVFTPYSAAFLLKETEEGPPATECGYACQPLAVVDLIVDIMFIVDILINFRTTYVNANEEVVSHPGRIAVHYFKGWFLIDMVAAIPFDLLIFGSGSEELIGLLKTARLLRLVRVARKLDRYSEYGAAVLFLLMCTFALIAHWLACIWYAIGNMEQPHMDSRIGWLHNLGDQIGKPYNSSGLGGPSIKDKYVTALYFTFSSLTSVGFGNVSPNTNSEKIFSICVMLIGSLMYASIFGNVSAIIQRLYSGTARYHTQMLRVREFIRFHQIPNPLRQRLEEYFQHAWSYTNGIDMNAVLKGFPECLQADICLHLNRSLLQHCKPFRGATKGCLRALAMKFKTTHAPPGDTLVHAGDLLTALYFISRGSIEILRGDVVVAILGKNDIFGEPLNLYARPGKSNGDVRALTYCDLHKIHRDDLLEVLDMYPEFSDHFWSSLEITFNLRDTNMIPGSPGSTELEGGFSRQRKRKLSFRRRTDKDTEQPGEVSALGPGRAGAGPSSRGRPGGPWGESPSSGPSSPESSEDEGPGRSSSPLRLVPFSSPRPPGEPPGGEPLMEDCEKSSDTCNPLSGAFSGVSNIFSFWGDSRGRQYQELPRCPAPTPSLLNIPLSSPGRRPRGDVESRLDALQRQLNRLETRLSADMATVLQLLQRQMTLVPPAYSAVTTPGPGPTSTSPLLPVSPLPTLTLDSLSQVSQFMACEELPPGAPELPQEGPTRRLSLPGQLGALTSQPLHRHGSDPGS

This test has as its target human ether-à-go-go-related gene (hERG) potassium channel (human, UniProt Q12809). In words: primary screen, population patch clamp on CHO cells stably expressing hERG; higher = less effect of the substance.
Turning to `COCCCn1c(SCCc2ccccc2)nc2cc(OC)c(OC)cc2c1=N`, the “hERG current change (%, negative = inhibition) at 10uM” value was -12.7%. For `Cc1nc2sc3c(c2c(=O)[nH]1)CCC3` the value was 12.1%. Then `CCOc1ccc(Nc2nc(N)nc(CSC(=S)N3CCN(c4ccccc4)CC3)n2)cc1`, with 17.2%. As to `CN(C)CCCN(C(=O)c1ccc(C(=O)c2ccccc2)cc1)c1nc2c(F)cccc2s1`, the “hERG current change (%, negative = inhibition) at 10uM” value is given as -67.3%.

`COc1ccc(-n2ccnc2SCC(=O)NCc2ccc3c(c2)OCO3)cc1`: the “hERG current change (%, negative = inhibition) at 10uM” value is reported as -7.81%.

For the compound `CC(C)(C)c1ccc(/C=N/OCC(=O)NCc2ccc(F)cc2)cc1`, the “hERG current change (%, negative = inhibition) at 10uM” value was -2.59%. For `O=C(Nc1ccc(CN2CCOCC2)cc1)c1ccc(Br)o1` the value was 1.56%; for `Cl.c1ccc(N2CCCCC2)c(NC2=NCCC2)c1`, -15.5%; for `CC(Oc1ccccc1)C(=O)N1CCC2(CC1)CC(=O)c1ccccc1O2` (centres unmarked), -65.7%. Then `CCOc1cc(CN2CCC(n3nccc3NC(=O)C3CC3)CC2)ccc1O`, with -22%. On to `O=C(CN1CCN(c2ccc(F)cc2)CC1)N1CCOCC1`, for which the “hERG current change (%, negative = inhibition) at 10uM” value stood at 12.9%. Then `COc1cccc(-c2nn(-c3ccccc3)cc2C(=O)O)c1`, with 1.11%; and `O=[N+]([O-])c1cccc(C(=Nc2cccc(Cl)c2)NO)c1`, with -20%; and `O=C(NCC1OCCCN1S(=O)(=O)c1cc(F)ccc1F)C(=O)NC1CCCCC1` (centres unmarked), with -3.8%. Then `C=CCOC(=O)C1=C(C)NC(=S)NC1/C=C/c1ccccc1` (centres unmarked), with -4.63%; and `COCCCNC(=O)c1cc(-c2cccnc2)nc2ccccc12`, with 16.6%; and `CC(C)(C)C(=O)C1=C(O)C(=O)N(Cc2ccccc2)C1c1ccccc1Cl` (centres unmarked), with 14.1%.

For `O=C(Cc1ccccc1[N+](=O)[O-])Nc1ccccc1C(=O)N1CCCC1`, the “hERG current change (%, negative = inhibition) at 10uM” value came out at 23.2%. Then `COC(=O)C1=C(C(=O)OC)[C@@H]2N(C)c3ccc(OC)cc3[C@@]23C[C@@H](C(=O)OC)N(C(=O)C2CCC2)C3=N1`, with -50%; and `Cc1cccc(NC(=O)C2NC(=O)CC2c2ccccc2)c1C` (centres unmarked), with 1.2%. For `CC1CCCC(C)N1CCCNC(=O)c1csc2c1CCCCC2` (centres unmarked) the value was -49.3%; for `O=C(CCN1CCN(C/C=C/c2ccccc2)CC1)Nc1cccc(F)c1`, -77.9%. For `Cc1ccccc1OCC(O)Cn1c(=N)n(Cc2ccccc2)c2ccccc21.Cl` (centres unmarked) the value was -73%; for `COc1ccc(N2CCN(CC(=O)Nc3ccc(C)cc3)CC2)cc1`, -18.7%. As to `COc1ccc(NC(=O)NCCCN2CCN(c3ccccc3F)CC2)cc1`, the “hERG current change (%, negative = inhibition) at 10uM” value was -63.6%. For `O=C(NCC1CCCN1S(=O)(=O)c1cccs1)c1ccccc1` (centres unmarked) the value was 16.5%; for `Cc1ccccc1CCN1CCCC(CN(C)CC(C)(C)C)C1` (centres unmarked), 8.88%; for `CCOC(=O)CC(NC(=O)c1cc2cc(Cl)cc(Cl)c2oc1=O)c1cccc([N+](=O)[O-])c1` (centres unmarked), -66.8%. For `CC1CCCCC1NC(=O)c1ccc(S(=O)(=O)NCc2ccco2)cc1` (centres unmarked) the value was 7.19%; for `CCOc1ccc(/C=C2\SC(=S)N(N3C(=O)C4CC4C3=O)C2=O)cc1` (centres unmarked), 15.4%.

For the compound `NC(=S)N/N=C/c1ccc(C23CC4CC(CC(C4)C2)C3)cc1`, the “hERG current change (%, negative = inhibition) at 10uM” value was 23.2%. Then `CN(Cc1nc2ccccc2c(=O)[nH]1)CC(O)COCc1ccco1` (centres unmarked), with -13.9%; and `COc1ccc(Br)cc1CN1CCCC(C(=O)N2CCCCC2)C1.O=C(O)C(=O)O` (centres unmarked), with -55.8%. As for `COc1ccc(-c2nnc(SCC(=O)c3cccs3)o2)cc1`, the “hERG current change (%, negative = inhibition) at 10uM” value is listed as -8.4%. Then `Cc1ccccc1CCN1CCCC(CN(C)C(=O)C(=O)c2ccco2)C1` (centres unmarked), with -70.1%; and `COc1ccc(CCc2nnc(CCC(=O)N(C)Cc3ccnc4ccccc34)o2)cc1`, with -37.7%; and `Cc1cccc(OCC(=O)N(Cc2nnc(-c3ccccc3Cl)o2)C2CC2)c1`, with -54.2%. For `CCOc1ccc(NC(=O)C(CC(=O)O)Cc2ccc(Br)cc2)cc1` (centres unmarked) the value was 11.1%; for `COc1ccc(C(=O)N2CCCN(C)CC2)c(OC)c1`, -5.24%. For `CCSc1nnc2n1C(C)(C)Cc1ccccc1-2` the value was 0.0135%.

As for `O=CNc1ccccc1`, the “hERG current change (%, negative = inhibition) at 10uM” value came to 14.6%. Consider `c1ccc(COc2ccc(-c3csnn3)cc2)cc1`, for which the “hERG current change (%, negative = inhibition) at 10uM” value stood at -3.17%. For `COc1ccc(Cn2c(=S)[nH]c3cc(C(=O)N4CCCCC4)ccc3c2=O)cc1`, the “hERG current change (%, negative = inhibition) at 10uM” value is recorded as 13.3%. Then `COc1cc(C=O)ccc1OCCCOc1ccc([N+](=O)[O-])cc1`, with -10.8%; and `Cc1ccc2c(c1)c1nc3ccccc3nc1n2CCN1CCOCC1`, with -62.8%. In the case of `N#C/C(=N\Nc1ccc([N+](=O)[O-])cc1)C(N)=S`, the “hERG current change (%, negative = inhibition) at 10uM” value is on record as 13.4%. For the compound `COC(=O)c1nn(-c2ccc(F)cc2)ccc1=O`, the “hERG current change (%, negative = inhibition) at 10uM” value is 8.12%. Then `COc1ccc([C@@H]2[C@@H]3C(=O)N(C(C)(C)C)C(=O)[C@@H]3[C@]3(Cc4ccccc4)C(=O)N(c4ccc(C)cc4)C(=O)N23)cc1`, with 2.04%; and `Cc1cc(Br)ccc1NC(=O)C(C)c1ccc([N+](=O)[O-])cc1` (centres unmarked), with -70.7%. For `Cc1ccc2nc(C3CCN(CC(=O)Nc4ccc5c(c4)OCCO5)CC3)[nH]c2c1` the value was -50.6%; for `Cc1ccc(CSCCNC(=O)CSCc2ccc([N+](=O)[O-])cc2)cc1`, -71.4%; for `CC(=O)Nc1nc2ccccc2[nH]1`, -0.326%. In the case of `CC(C)Cn1c(N)c(C(=O)CSc2nnnn2C)c(=O)n(C)c1=O`, the “hERG current change (%, negative = inhibition) at 10uM” value is on record as 4.91%. Then `CC(NC(=O)C(=O)NCCN1CCN(C(=O)c2ccccc2Br)CC1)c1ccccc1` (centres unmarked), with 6.37%; and `CC[N+](CC)(CCCCS(=O)(=O)[O-])CCNP1(=O)C=C(c2ccccc2)OC(c2ccccc2)=C1`, with 9.75%; and `COc1ccc(N(C(=O)c2snc(C(N)=O)c2N)C(C(=O)NC2CCCC2)c2cccs2)cc1OC` (centres unmarked), with -1.74%.
